ELG1 genotox – genotoxicity induction in ELG1-luciferase HEK293T cells; HEK293T ELG1-luciferase reporter, luminescence, 16 h; 330,000 tested, 1.3% active; Potency, µM (series often up to 46 µM), for inactives: at the top dose activity change, positive = activation, usual class: activators; also: % of control where 0% means no effect; nearly all actives have a fitted effect of over 60% in size
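After overnight (16 hr) compound treatment at 37 °C, ELG1-luciferase HEK293T cells were lysed with ONE-Glo; luminescence quantified 30 min later at room temperature.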
FLuc modulator – firefly luciferase modulation, counter-screen for miR-21 project | P08659 | purified FLuc, Km substrates, luminescence inhibition | Potency, µM (top dose mostly 57.5 µM), for the others: top-dose activity change, negative = inhibition, actives largely listed as inhibitors | 360,000 tested, 6.9% active | AID 588342;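 also: plate controls were vehicle for no effect and reference inhibitor for full effect; nearly all actives have a fitted effect of over 55% in size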
Target sequence (P08659 whole entry, looked up): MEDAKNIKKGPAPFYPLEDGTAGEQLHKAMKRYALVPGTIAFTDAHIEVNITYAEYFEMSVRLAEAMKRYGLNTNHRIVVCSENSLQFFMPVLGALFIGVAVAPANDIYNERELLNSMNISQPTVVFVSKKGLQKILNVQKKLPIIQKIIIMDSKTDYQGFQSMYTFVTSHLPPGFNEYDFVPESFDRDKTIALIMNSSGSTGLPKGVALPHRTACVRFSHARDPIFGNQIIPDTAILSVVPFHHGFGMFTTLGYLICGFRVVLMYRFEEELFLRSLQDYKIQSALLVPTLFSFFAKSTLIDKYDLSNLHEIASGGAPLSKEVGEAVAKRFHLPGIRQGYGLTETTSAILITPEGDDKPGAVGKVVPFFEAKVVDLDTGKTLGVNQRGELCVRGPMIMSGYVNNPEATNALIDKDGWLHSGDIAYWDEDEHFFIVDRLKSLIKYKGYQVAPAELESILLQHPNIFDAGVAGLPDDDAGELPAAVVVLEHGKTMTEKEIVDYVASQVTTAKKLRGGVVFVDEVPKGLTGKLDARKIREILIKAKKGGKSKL
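Purified P. pyralis luciferase, 10 nM final, with Km-level 10 uM D-luciferin and 10 uM ATP in 50 mM Tris acetate pH 7.5, 10 mM Mg acetate, 0.01% Tween-20, 0.05% BSA; 6-point qHTS titration about 60 µM downward; luminescence read.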
SMN2 splice enh – SMN2 splice variant enhancement | HEK293 SMN2-luciferase splicing reporter, luminescence, 30-36 h | 210,000 tested, 2.8% active | AID 1458 | Potency, µM (series often up to 46.1 µM), for inactives: at the highest dose activity change, positive = activation, usual class: activators; also: % of control where 0% means no effect; nearly all actives have a fitted effect of over 55% in size
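qHTS luciferase splicing reporter: luminescence rises when SMN2 exon 7 is included in transfected HEK293 cells. Compound exposure lasted 30-36 h at 37C, with 4.5 mM final sodium butyrate as control, followed by a ONE-Glo read.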
Rab9 promoter act – activates the Rab9 promoter; Huh7 Rab9 promoter-luciferase reporter, luminescence, 24 h; Potency, µM (series often up to 9.22 µM), without a hit: at the top dose activation, negative = inhibition, hits mostly activators; 320,000 tested, 2.8% active; also: % of control where 0% means no effect; nearly all actives have a fitted effect of over 60% in size
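Rab9 promoter-driven luciferase in stably transfected Huh7 cells; 1500 cells/well rested 2 h, exposed to compound in DMSO for 24 h at 37 °C, 5% CO2. Luminescence read 10 min after adding luciferase reagent at ambient temperature.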
ELG1 DNA repair – blocks ELG1-dependent DNA repair in HEK293T cells. HEK293T ELG1-luciferase reporter, luminescence, 16 h; DNA damage induced by 5-fluorouridine. Potency, µM (highest dose often 46.1 µM), for inactives: at the highest dose activity change, negative = inhibition, actives largely listed as inhibitors. 330,000 tested, 2.3% active; also: % is scaled to controls: 0 for no effect and ±100 for the full control effect; nearly all actives have a fitted effect of over 55% in size
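HEK293T cells expressing luciferase-tagged ELG1 (2,000/well) received 5-Fluorouridine plus compound or DMSO for 16 hr at 37 °C. Luciferase was read by ONE-Glo luminescence after 30 min at room temperature.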
NPC1 promoter act – NPC1 promoter activation; Huh7 NPC1 promoter luciferase reporter, 24 h; 320,000 tested, 2.4% active; Potency, µM (series often up to 9.22 µM), for the others: at the top dose activation, usual class: activators; also: % of control where 0% means no effect; nearly all actives have a fitted effect of over 60% in size
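Cells: Huh7 expressing luciferase under the NPC1 promoter, 1500/well. Seeded 2 h, compound added, incubated 24 h at 37 °C. Luciferase reagent, 10 min ambient, then luminescence.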
Numbers without * were called inactive; ? = inconclusive; . = no result given; [ ] = remark or other dose. This is a sample that favours compounds with a hit; in the whole collection about 9.2% have one here. Calls follow the shape of the dose curve; as a rule, active = well fitted curve in the direction sought with a large enough effect; inconclusive = small, poorly fitted or top-dose-only effect, or another doubt; inactive = no such curve, though single readings can be large; an effect the other way counts as inactive or inconclusive. Potency is read from the fitted curve at half-maximal effect.

SMILES	ELG1 genotox	FLuc modulator	SMN2 splice enh	Rab9 promoter act	ELG1 DNA repair	NPC1 promoter act
O=C(Cn1cc(S(=O)(=O)Cc2cccc(Cl)c2)c2ccccc21)NCc1ccccc1Cl	.	-13.6%	.	.	.	.
N[C@H](C(=O)O)[C@H](N)C(=O)O	.	.	-11.4%[9.22 µM]	.	.	.
Cc1ccc(C(=O)Nc2onc3c2CCCC3)cc1	.	0.301µM*	2.51µM*	.	.	.
CC(=O)N1CCc2cc(CNS(=O)(=O)c3ccccc3C(F)(F)F)ccc21	.	-13.1%	.	.	.	.
COc1ccc(Nc2nc(-c3ccc4c(c3)NC(=O)CO4)cs2)cc1	-10.0%	?	-63.9%	17.8%	16.4µM*	8.5%
Cc1ccccc1COC(=O)c1ccc(-c2nnn(Cc3ccccc3F)n2)cc1	.	1.1%	11.2%	.	.	.
CCCCn1c(/C=N/Nc2nc3ccccc3[nH]2)nc2ccccc21	11.3%	?	-78.9%	-31.4%	-18.8%	-3.6%
CC(=O)Oc1cccc(N2C(=O)C3C(C2=O)C2C=CC3C23CC3)c1 (stereo not drawn)	2.3%	2.8%	14.2%	4.5%	2.7%	0.3%
COc1cc(OC)c(C(=O)OCCCOC(=O)c2cc(OC)c(OC)cc2OC)cc1OC	1.6%	-8.0%	.	-2.1%	11.6µM*	-2.3%
O=C(NN=C1C2CC3CC(C2)CC1C3)c1ccccc1O	-3.0%	16.9µM*	.	-2.8%	-5.0%	-8.1%
CCOC(=O)Nc1nnc(-c2ccc(OC)cc2)s1	?	4.78µM*	17.8%	?	?	20.8%
Cc1ccc(N(CC(=O)NCc2ccccc2)C(=O)CCC(=O)Nc2ccccn2)cc1C	0.1%	0.9%	.	1.5%	-10.8%	-1.7%
O=C(O)COc1ccccc1/C=C1\SC(=S)N(c2cccnc2)C1=O	-8.0%	-3.6%	.	-0.3%	?	-2.9%
N/C(=N\OC(=O)c1ccccc1F)c1cccc([N+](=O)[O-])c1	?	3.38µM*	.	2.82µM*	?	2.82µM*
COc1ccc(Nc2ncnc3ccc([N+](=O)[O-])cc23)c(OC)c1	-6.8%	-1.1%	-18.8%	-2.5%	?	-0.8%
O=C(N/N=C/c1c[nH]c2ccccc12)c1cc(Cl)ccc1O	7.3%	16.9µM*	.	14.3%	?	21.0%
Cc1c(/C(O)=C2\C(=O)C(=O)N(CCN(C)C)C2c2ccccc2)cnn1-c1ccccc1 (stereo not drawn)	?	16.9µM*	.	20.6%	?	19.4%
COc1ccc2c(c1)CC(NC(=O)Nc1ccc(Br)c(C)c1)CO2 (stereo not drawn)	.	5.4%	.	.	.	.
CCC(=O)c1ccc(Oc2nc3c(c(=O)n(C)c(=O)n3C)n2CC)cc1	-10.1%	5.1%	.	-3.2%	14.6µM*	-1.7%
CC(=O)c1cccc(NC(=O)CCc2nc3sc4c(c3c(=O)[nH]2)CCCC4)c1	0.9%	3.4%	.	0.7%	?	-1.6%
Cc1cc(C(=O)NC2Cc3ccccc3C2)c(C)o1	?	21.3µM*	.	3.16µM*	?	2.51µM*
COc1cc(C(=O)Nc2ccc(C(F)(F)F)cc2)ccc1OCC(=O)N1CCOCC1	0.4%	6.75µM*	.	20.2%	?	16.6%
COc1ccc(CNC(=O)c2ccc3ccccc3n2)cc1	13.5%	26.9µM*	.	15.2%	?	14.1%
O=C(Nc1nc2cc3c(cc2s1)OCCO3)c1ccc([N+](=O)[O-])o1	9.2µM*	1.2µM*	.	1µM*	?	0.891µM*
CCOc1cccc2cc(C(=O)Nc3nccs3)c(=O)oc12	0.2%	2.39µM*	-2.8%	-1.1%	25.4%	2.3%
SMILES	ELG1 genotox	FLuc modulator	SMN2 splice enh	Rab9 promoter act	ELG1 DNA repair	NPC1 promoter act
COc1cc2c(cc1NC(=O)/C=C/c1cc(OC)c(OC)c(OC)c1)oc1ccccc12	-6.5%	5.1%	-16.1%	-1.7%	5.8µM*	-3.0%
Cc1cc(C2=NNC(=NC3CC3)SC2)c(C)n1Cc1ccco1	17.8%	0.12µM*	-69.5%	-50.0%	?	-33.6%
O=C(Nc1ccc(Cl)cc1)c1ccc(-c2ccccn2)s1	23.3%	?	.	2.82µM*	?	1.58µM*
COc1ccc(-c2cc(C(=O)Nc3cc(Br)ccc3O)no2)cc1	?	-9.2%	.	18.8%	?	15.3%
CC(=O)c1c(C)[nH]c(C(=O)OCC(=O)Nc2ccc(Cl)c(S(=O)(=O)N(C)C)c2)c1C	-8.5%	-1.9%	.	-24.0%	11.6µM*	-3.6%
COCCCNC(=O)C1CCC(CNS(=O)(=O)c2ccc(C)cc2)CC1 (stereo not drawn)	2.3%	1.6%	-9.1%	4.5%	-4.7%	-5.4%
Cc1ccc(OCCOCCn2c(-c3ccc(Cl)cc3)nc3ccccc3c2=O)cc1	.	-2.5%	-2.4%	.	.	.
CCOCCCNC(=O)c1cc(Sc2ccc(F)cc2)nc2ccccc12	-9.8%	-0.7%	-11.5%[1.84 µM]	0.2%	18.4µM*	0.2%
O=C(COc1ccccc1)NC1=NCCS1	14.6µM*	7.57µM*	-27.8%	-1.6%	?	-4.6%
COc1cccc(/C=N/Nc2nc(-c3cccnc3)nc3ccccc23)c1	4.0%	1.51µM*	.	12.6%	?	2.9%
COc1ccccc1N1CCN(C(=O)c2cnn(-c3ccc(C)c(C)c3)c2C2CCN(C(=O)OC(C)(C)C)CC2)CC1	.	-2.5%	.	.	.	.
COc1ccc2c(c1)C(=O)[C@H](OC(=O)N[C@H]1CCCc3ccccc31)[C@@H](c1ccc(OC)c(Br)c1)O2	.	.	5.0%	.	.	.
N#Cc1cccnc1Nc1ccc(Cl)cc1	1.9%	2.1%	-11.1%	0.5%	10.2%	9.7%
COc1ccccc1NC(=O)COC(=O)/C=C/c1ccc(OC)c(OC)c1	0.6%	.	.	.	-11.6%	.
N#Cc1ccccc1CN1C(=O)c2ccccc2Sc2ccc(C(=O)OCc3ccco3)cc21	.	-4.9%	.	.	.	.
Cn1cccc1/C=C1\SC(=Nc2ccc(O)cc2)NC1=O	16.4µM*	?	.	-6.2%	?	22.8%
Cc1ccc(C(=O)COC(=O)c2cccc(NC(=O)c3ccc(Cl)cc3Cl)c2)cc1	.	0.849µM*	?	.	.	.
S=C(NCCCc1ccccc1)NC1CCCCC1	5.5%	-19.4%	.	20.7%	?	18.3%
CCN(C(=O)COc1ccc(F)cc1Br)c1c(N)n(Cc2ccccc2)c(=O)[nH]c1=O	-0.7%	3.2%	.	-6.3%	0.5%	-0.9%
COc1ccc(CNC(=O)C(Cc2ccccc2)NS(=O)(=O)c2ccc3c(c2)CCN3C(C)=O)cc1 (stereo not drawn)	.	-13.0%	3.3%	.	.	.
CCOC(=O)c1sc(=NC(=O)c2cc(OC)c(OC)c(OC)c2)n(C)c1C	7.2%	-0.3%	-5.5%	-0.8%	-2.0%	-3.3%
Cc1ccc(S(=O)(=O)Nc2cc(=O)[nH]c3c2CCC3)cc1	7.0%	?	-3.5%[9.22 µM]	14.6%	?	21.6%

Compound activity: PubChem, National Center for Advancing Translational Sciences (NCATS)
